# According to PubChem BioAssay (NCI):
# This is part of a sample that, as a whole, favours compounds with a hit. Of some 83,000 tested, about 20% had one in any assay.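 The test compound was applied at a single concentration to cells in 96-well plates for 48 hours, and percent growth was recorded.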 The source made the active and inactive calls.
# System: HOP-62 NSCLC
# Experiment: NCI-60 one-dose screen, 48 h (100 = growth as untreated, 0 = no growth, -100 = all killed)
# Conditions: 10 µM
# Procedure: Growth inhibition of the HOP-62 human Non-Small Cell Lung tumor cell line is measured as a screen for anti-cancer activity. Cells are grown in 96 well plates and exposed to the test compound for 48 hours. Compounds are tested at a single concentration, which is 10^-5 M for most compounds. The reported endpoint is percent growth (GI% or GIPRCNT), where numbers from 0 - 100% represent growth inhibition, and numbers from -100% - 0 represent cell death. For example, a value of 40 represents 60% growth inhibition. A value of 0 means no net growth occurred over the course of the experiment. A value of -40 indicates 40% of cells at the beginning of the experiment died by the end of the experiment. A value of -100 means all cells are dead at the end of the experiment.
# NCI-60 Human Tumor Cell Lines Screen was performed using the standard one-dose NCI protocol, which is described in more detail at https://dtp.cancer.gov/discovery_development/nci-60/default.htm.
# Compounds with GIPRCNT values below 10 were considered active. Activity score was based on GIPRCNT using the following formula: […]
# Score is 0 for GIPRCNT values of 100 or above, 50 for GIPRCNT values of 0, and 100 for GIPRCNT values of -100.
row,SMILES,growth
1,O=C(NO)c1ccc(CNC(=O)[C@H]2Cc3c([nH]c4ccccc34)[C@H](c3ccccc3)N2)cc1,18.7% (inactive)
2,N#Cc1c(NC(=O)c2ccc(C(F)(F)F)c(Cl)c2)sc2c1CCC(=O)C2,-56.5% (active)
3,Cc1ccn2c(C(=O)c3ccccc3)cc(-c3cc(-c4ccc(N(C)C)cc4)c(C#N)c(N)n3)c2c1,53.1% (inactive)
4,CC(=O)Nc1ccc(-c2cn(-c3cccc(C(=O)Nc4cc(C(F)(F)F)cc(C(F)(F)F)c4)c3)nn2)cn1,-61.1% (active)
5,CS(=O)(=O)Nc1ccc(-c2ccc3c(c2)ncn3-c2ccc(NC(=O)Nc3ccc(Br)cc3)cc2)cc1,-3.22% (active)
6,OCCNc1oc(-c2ccccc2)nc1[P+](c1ccccc1)(c1ccccc1)c1ccccc1,24.2% (inactive)
7,O=C(CSc1nnc(-c2ccc3nc(-c4ccc(Cl)cc4)[nH]c3c2)o1)Nc1ccc(Cl)cc1,-56.4% (active)
8,NS(=O)(=O)c1ccc(N=Nc2c(O)n(CC(=O)Nc3ccccc3Br)c3ccccc23)cc1,37.6% (inactive)
9,N#Cc1ccc(-c2nn(-c3ccc(C(=O)O)cc3)cc2CNc2cccc(Br)c2)cc1,42% (inactive)
10,CCCCOc1ccc(Nc2nc3ccccc3nc2Nc2ccc(OCCCC)cc2)cc1,98.9% (inactive)
11,C=CC(=O)Nc1nc(-c2cccc(NS(=O)(=O)c3cccc4c(N(C)C)cccc34)c2)cs1,31.2% (inactive)
12,O=C(/C=C/Nc1ccc(F)cc1F)c1ccc2c(c1)Nc1ccccc1S2,78.5% (inactive)
13,O=C(Nc1nc2ccc([N+](=O)[O-])cc2s1)Nc1cc(Cl)ccc1I,-44% (active)
14,C=C[C@H]1[C@H](O[C@@H]2OC(CO)[C@@H](O)[C@H](O)C2OC(=O)c2c(O)cc(O)cc2-c2cccc(O)c2)OC=C2C(=O)OCC[C@H]21 (stereo not given in full),93.6% (inactive)
15,O=C(c1ccc(Cl)cc1)C1[C@H](c2ccccc2Br)[C@@H](c2ccccc2)NC12C(=O)Nc1ccc(Br)cc12 (stereo not given in full),31.2% (inactive)
16,Nc1nc(Nc2ccc(Cl)cc2)nn1Cc1cccc(Br)c1,52.5% (inactive)
17,CN1CCN(c2ccc(C(=O)/C=C/c3cc(Br)ccc3F)cc2)CC1,77.1% (inactive)
18,CN1C(=O)/C(=C/c2nccs2)SC1=S,111% (inactive)
19,O=C(c1ccc(O)cc1)C1[C@H](c2ccc(Br)cc2)[C@@H](c2ccccc2)NC12C(=O)Nc1ccccc12 (stereo not given in full),39.4% (inactive)
20,O=S(=O)(Nc1ncccn1)c1ccc(-n2c(-c3ccc(Br)cc3)nc(-c3ccccc3)c2-c2ccccc2)cc1,56.8% (inactive)

row,SMILES,growth
1,CCOC(=O)C1=C(N)N(c2ccc(C)cc2)C2=C(C(=O)CC(C)(C)C2)C1c1ccccc1OC (stereo not given),106% (inactive)
2,O=C(N/C(=C1/OCCN1Cc1ccccc1)[P+](c1ccccc1)(c1ccccc1)c1ccccc1)c1ccccc1,44.8% (inactive)
3,COc1cccc(-c2ccc(/C=N/NC(=O)c3[nH]c4ccc(Br)cc4c3-c3ccccc3)o2)c1,12.8% (inactive)
4,OCc1[nH]nc2cc(Nc3ncc4ccc(Br)c(OC5CCC(O)CC5)c4n3)ccc12 (stereo not given),0.469% (active)
5,O=c1[nH]n(C(=S)N/N=C/c2ccc(F)cc2)c(=O)c2ccccc12,80.3% (inactive)
6,CC(=C(c1ccc(OCCCN(C)C)cc1)c1ccc(OCCCN(C)C)cc1)c1ccccc1,-90.5% (active)
7,COc1ccc2[nH]c(O)c(N=NC(=O)COc3ccc(NC(=O)Nc4ccc(Cl)c(Cl)c4)cc3)c2c1,-36% (active)
8,Cc1cc(C(F)(F)F)ccc1C(=O)Nc1sc2c(c1C#N)CCC(=O)C2,1.05% (active)
9,C/C(=C\c1ccc(O)cc1O)c1ccc2ccc(O)cc2[o+]1,54.9% (inactive)
10,C/C(=N\NC(N)=S)c1ccc(Nc2nc(SC(C)C)nc(-c3ccccc3)c2C#N)cc1,34.4% (inactive)
11,N#Cc1ccc(NC(=O)CSc2ccc(-c3ccc(Br)cc3)nn2)cc1,88.6% (inactive)
12,C=C(C)[C@@H]1CC[C@]2(C)[C@H](CC=C3[C@@H]4CC(C)(C)CC[C@]4(C(=O)N4CCOCC4)CC[C@]32C)[C@@]1(C)CCCN,-90.6% (active)
13,COC1=C[C@@]23CCC(=O)N2CCc2cc4c(cc2[C@H]3[C@H]1OC(=O)C(C)(C)O)OCO4,89.2% (inactive)
14,O=C(Nc1ccc(I)cc1F)c1cc(-c2ccc(F)cc2F)ccc1O,-10.6% (active)
15,O=C(Cn1nc(-c2ccccc2)ccc1=O)NNC(=S)NC1CCCCC1,104% (inactive)
16,COc1cc(Cn2c(C(F)(F)F)cc3c(Cl)ncnc32)ccn1,32.1% (inactive)
17,CN(C)c1nc(NCCNS(=O)(=O)c2ccc(C(=O)/C=C/c3ccccc3)cc2)nc(Nc2ccc(F)cc2)n1,61.1% (inactive)
18,Cc1cccc(-c2nc(Nc3ccccc3C(=O)O)c3ccccc3n2)c1,46.2% (inactive)
19,O=c1oc2ccc(-c3ccc(F)cc3F)cc2c(=O)n1-c1ccc(F)c(Cl)c1,-25.9% (active)
20,O=c1[nH]c2ccccc2cc1CSc1ccc(Nc2nccc(-c3ccc(C(F)(F)F)cc3)n2)cc1,-14% (active)
